The record followed here is PubChem BioAssay.

For orientation: viability means a read-out of living cells in per cent, often relative to untreated cells. One may read the inhibition as the change of the read-out against control, counted positive when it falls.

Where “and” joins values, the source holds several entries; their conditions need not be identical. Identical values can stand only once. Calls of active or inactive are those of the source. Rule as the data show it, unless noted: active = parasite load remaining mostly below about 12% (no sharp cut-off); inactive = mostly above about 10%.

Assay [1] is described as follows: P. berghei load reduction in hepatocytes – cell-based, HepG2, luciferase luminescence, HepG2 viability, primary screen (AID 624349).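 Also: 100% = mean of DMSO negative control wells on the same plate.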 The settings on record: P. berghei liver stage in HepG2, luciferase luminescence, concentration not given here; parasite load remaining: stronger effect = lower value; viability: measured here: HepG2 viability without parasites.
Assay [2] is described as follows: Wnt pathway potentiators raising nuclear beta-catenin – imaging, WNT3A-conditioned medium, mouse C2C12, NPC library, primary screen (AID 1117326; in the data active = nuclear beta-catenin stimulation mostly above about 4.2%, no sharp cut-off; inactive = mostly below about 10%). The settings on record: stronger effect = higher value.
Assay [3] is described as follows: stimulators of insulin release from INS-1E, primary screen, cell-based, 5 mM glucose, NPC library (AID 1117329;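 active = compound raises insulin release from rat beta cells at 5 mM glucose, no numeric limit stated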). The settings on record: rat INS-1E insulin secretion, at 10 µM, stronger effect = higher value.
Assay [4] is described as follows: growth inhibition of GSK3B-pretreated HCT116 cells – cell-based, CellTiter-Glo, 0.2 to 20 µM (AID 1117336;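 active = compounds lowering colon cancer cell viability after pretreatment blocking the GSK3B kinase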). The settings on record: HCT116 viability after GSK3B inhibitor, at 20 µM, stronger effect = higher value. On the technique in general: Cellular ATP, detected with luciferase, serves as a proxy for viable cell number.
A short description of assay [5]: inhibition of endothelial tube formation, primary screen, imaging, VEGF stimulated, CD31 staining, tube area, NPC library (AID 1117340;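 active = compound that reduces growth-factor-driven endothelial tube area in a mixed cell culture, no cutoff stated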). To be noted: VEGF-stimulated ADSC/ECFC co-culture, at 10 µM, stronger effect = higher value.
Assay [6] can be described thus: GLP1 release stimulators, primary, NCI-H716, NPC library (AID 1117341;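 active = compound raises GLP1 secretion from the human gut endocrine cells, with no numeric limit stated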). To be noted: NCI-H716 cells, at 10 µM, stronger effect = higher value.
A short description of assay [7]: HCT116 colon cancer cell growth inhibition, primary screen, CellTiter-Glo luminescence, NPC library (AID 1117342;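 active = compounds that lower survival of HCT116 colon cancer cells in the luminescence readout, no numeric limit stated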). The settings on record: at 20 µM (top of the series).
Assay [8] is described as follows: reduced SW480 viability measured with CellTiter-Glo, NPC library, primary (AID 1117343;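 active = compounds that lower viability of the colon cancer cells in the luminescence readout, with no numeric limit stated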). To be noted: CellTiter-Glo luminescence; at 20 µM (top of the series).
Assay [9] is described as follows: NPC library primary testing for decreased DLD-1 cell viability via CellTiter-Glo (AID 1117346;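 active = compounds that lower survival of DLD-1 colon cancer cells in the luminescence readout, no cutoff given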). To be noted: DLD-1 viability, CellTiter-Glo luminescence; at 20 µM (top of the series).
In assay [10] the target is 6-phosphogluconate dehydrogenase, decarboxylating (Homo sapiens) (UniProt P52209). Description: inhibition of human phosphogluconate dehydrogenase – biochemical, recombinant enzyme, NADPH absorbance, primary screen (AID 1159550;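 active = at least 20% inhibition of 6-phosphogluconate dehydrogenase activity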). The settings on record: recombinant 6PGD, NADPH absorbance 341 nm; at 10 µM; stronger effect = higher value.
Assay [11] in a line: EMT-state selective cytotoxicity in co-culture – imaging, PC-3E GFP, TEM4-18 mCherry, primary screen (AID 1345086;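 active = compounds killing one labelled cell type while sparing the other, by normalised counts and ratio limits, not self-fluorescent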;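 as to all read-outs here: cells exposed to compound for 72 h before imaging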;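 as to red/green cell ratio (normalised): normalised mesenchymal count divided by normalised epithelial count so high means epithelial killing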). To be noted: PC-3E GFP / TEM4-18 mCherry co-culture, imaging cell counts, at 1 µM; for red/green cell ratio (normalised): actives lie on both sides.
The subject of assay [12] is Aerobactin synthetase IucA (Klebsiella pneumoniae hvKP1). The assay is described as follows: IucA enzyme inhibition, primary screen, biochemical, Spectrum library (AID 1346200; call rule not given here;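 also: 100% = wells without compound and 0% = wells lacking enzyme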). The settings on record: malachite green pyrophosphate, A620, at 8 µM, stronger effect = lower value.
Assay [13] in a line: viability loss with induced miR-34 in A549 – imaging, A549 dox-inducible miR-34, nuclei and caspase counts, primary screen (AID 1347080;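 active = compounds whose cell count with miR-34 switched on is under 0.7 times the count with it off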). The settings on record: A549 miR-34 inducible, Hoechst nuclei count, 48 h.
In assay [14] the target is NAD(+) hydrolase SARM1 (Homo sapiens) (UniProt Q6SZW1). The assay is described as follows: blocking NAD cleavage by SARM1 SAM-TIR – cell lysate, NAD-Glo luminescence (AID 1508614;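 active = compound whose remaining NAD level is above about 45 nM, limit read from the data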;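 also: higher remaining NAD means stronger inhibition of SARM1 NADase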). The settings on record: SAM-TIR HEK293T lysate NADase, at 1 µM, stronger effect = higher value.
Assay [15] addresses Mitogen-activated protein kinase 7 (Homo sapiens) (UniProt Q13164). Description: Gal4-ERK5 driven luciferase induction – cell-based, HTS, primary screen (AID 1508626;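 active = luciferase signal above three times the same-plate solvent-only control wells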;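 also: luciferase driven by Gal4-ERK5 fusion binding five Gal4 sites before minimal TATA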). The settings on record: HeLa Gal4-ERK5 transactivation, 18 h, at 5 µM, stronger effect = higher value.
A short description of assay [16]: galactose survival enhancers in mitochondrial complex I cybrids – cell-based, galactose medium, ATP luminescence, primary screen (AID 1645843;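 active = z-score of at least 1.8 in each of two replicates, scored against plate mean and spread of sample wells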;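 also: positive z means more ATP and so rescue of galactose-driven cybrid death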). To be noted: complex I mutant cybrid cells, 72 h, stronger effect = higher value.
Assay [17] can be described thus: yeast 75Q aggregation reduction – 75Q-TubU reporter (AID 1593). The settings on record: Yeast 75Q polyglutamine aggregation reporter.
The nature of assay [18]: blockers of cytochrome c efflux from mitochondria – biochemical, purified mitochondria (AID 1603).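 Also: mouse liver mitochondria challenged with calcium chloride; signal normalized to the plate average as 100%.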 To be noted: stronger effect = lower value.
Assay [19] is described as follows: polyglutamine aggregate formation blockers (AID 1604). The settings on record: polyglutamine-induced protein aggregation inhibition assay; stronger effect = higher value; tested at 2.5 µM.
Assay [20] can be described thus: MELAS cybrid and Rieske KO viability enhancers – cell-based, MELAS cybrids, Rieske KO mouse fibroblasts, CellTiter-Glo, primary screen (AID 1508586;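 active = mean z-score across replicates of 1.96 or higher in either the MELAS or the Rieske mutant cell line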;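 also: z relative to plate mean and SD of compound and empty wells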). To be noted: low glucose.
Where [21] appears, read: measured here: epithelial PC-3E GFP cell survival.
The mark [22] stands for this setting: measured here: mesenchymal TEM4-18 mCherry cell survival.
Setting [23] is: measured here: relative caspase fold change +Dox/-Dox.
The mark [24] stands for this setting: measured here: total cells with miR-34 induction, stronger effect = lower value.
The mark [25] stands for this setting: measured here: total cells without miR-34 induction.
The mark [26] stands for this setting: MELAS cybrid survival, CellTiter-Glo 48 h, stronger effect = higher value.
[27] abbreviates: Rieske KO mouse fibroblast survival, CellTiter-Glo 72 h.

Sequence of 6-phosphogluconate dehydrogenase, decarboxylating (Homo sapiens) (P52209 whole entry, looked up): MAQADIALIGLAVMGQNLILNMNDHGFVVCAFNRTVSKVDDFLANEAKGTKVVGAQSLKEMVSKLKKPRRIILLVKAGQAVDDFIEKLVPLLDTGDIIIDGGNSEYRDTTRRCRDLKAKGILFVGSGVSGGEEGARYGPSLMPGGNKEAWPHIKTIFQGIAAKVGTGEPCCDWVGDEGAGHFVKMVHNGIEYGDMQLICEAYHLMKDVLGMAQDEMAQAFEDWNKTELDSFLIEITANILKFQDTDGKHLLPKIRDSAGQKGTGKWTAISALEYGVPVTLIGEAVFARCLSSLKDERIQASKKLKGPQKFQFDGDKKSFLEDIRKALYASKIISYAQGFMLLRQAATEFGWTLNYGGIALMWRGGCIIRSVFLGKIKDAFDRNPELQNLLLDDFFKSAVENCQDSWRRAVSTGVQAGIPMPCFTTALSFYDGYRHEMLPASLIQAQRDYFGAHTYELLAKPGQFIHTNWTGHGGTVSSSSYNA
Sequence of NAD(+) hydrolase SARM1 (Homo sapiens) (Q6SZW1 whole entry, looked up, the tested form may be a part): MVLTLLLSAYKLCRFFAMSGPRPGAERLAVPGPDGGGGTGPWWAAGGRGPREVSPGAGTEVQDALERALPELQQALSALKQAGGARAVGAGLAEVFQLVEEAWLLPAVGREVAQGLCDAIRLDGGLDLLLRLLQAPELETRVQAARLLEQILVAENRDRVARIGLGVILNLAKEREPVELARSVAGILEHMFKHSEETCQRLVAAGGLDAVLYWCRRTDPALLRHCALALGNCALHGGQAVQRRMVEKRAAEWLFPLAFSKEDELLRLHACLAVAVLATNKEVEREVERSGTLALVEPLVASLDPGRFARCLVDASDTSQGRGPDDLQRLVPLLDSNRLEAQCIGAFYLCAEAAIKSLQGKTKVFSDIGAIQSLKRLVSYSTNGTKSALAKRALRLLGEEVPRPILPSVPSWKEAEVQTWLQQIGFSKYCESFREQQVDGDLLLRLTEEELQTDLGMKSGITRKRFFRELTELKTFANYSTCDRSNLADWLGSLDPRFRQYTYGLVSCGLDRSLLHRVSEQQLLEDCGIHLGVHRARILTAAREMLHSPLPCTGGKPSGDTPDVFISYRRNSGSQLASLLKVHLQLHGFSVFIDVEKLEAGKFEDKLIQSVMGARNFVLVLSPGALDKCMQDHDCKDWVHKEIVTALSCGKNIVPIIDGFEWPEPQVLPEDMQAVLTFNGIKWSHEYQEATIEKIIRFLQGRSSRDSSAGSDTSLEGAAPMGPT
Sequence of Mitogen-activated protein kinase 7 (Homo sapiens) (Q13164 whole entry, looked up, the tested form may be a part): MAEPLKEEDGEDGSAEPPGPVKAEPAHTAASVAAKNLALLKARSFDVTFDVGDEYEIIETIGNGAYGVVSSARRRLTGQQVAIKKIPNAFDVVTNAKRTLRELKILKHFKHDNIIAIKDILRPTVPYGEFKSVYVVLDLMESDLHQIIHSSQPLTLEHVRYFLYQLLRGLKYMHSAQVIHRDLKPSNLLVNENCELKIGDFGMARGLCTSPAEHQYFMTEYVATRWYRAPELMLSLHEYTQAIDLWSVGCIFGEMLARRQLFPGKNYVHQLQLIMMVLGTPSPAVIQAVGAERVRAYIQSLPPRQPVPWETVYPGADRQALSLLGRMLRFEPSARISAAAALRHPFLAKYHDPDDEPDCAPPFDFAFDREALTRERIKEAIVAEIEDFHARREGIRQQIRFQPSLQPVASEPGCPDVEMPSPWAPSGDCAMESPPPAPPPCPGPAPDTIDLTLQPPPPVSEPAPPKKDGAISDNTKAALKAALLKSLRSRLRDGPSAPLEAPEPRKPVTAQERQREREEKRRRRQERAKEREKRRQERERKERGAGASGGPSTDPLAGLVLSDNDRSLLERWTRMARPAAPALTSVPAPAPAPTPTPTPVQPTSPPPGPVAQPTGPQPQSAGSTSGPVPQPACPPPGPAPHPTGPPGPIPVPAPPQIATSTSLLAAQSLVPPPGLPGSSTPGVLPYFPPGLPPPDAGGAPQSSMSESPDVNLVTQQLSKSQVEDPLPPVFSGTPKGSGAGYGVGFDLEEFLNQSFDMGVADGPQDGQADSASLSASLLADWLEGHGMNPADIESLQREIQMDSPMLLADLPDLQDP

With `Cc1ncc(CNC(=O)N(CCCl)N=O)c(N)n1`, the parasite load remaining in assay [1] was 130% (inactive). Also, the viability in assay [1] was 90.7%. Moreover, the nuclear beta-catenin stimulation is 3% (inactive) in [2] (at 10 µM) and -0.9% in [2] (stimulation, at 2 µM). In addition, the insulin secretion stimulation in [3] was 0.3% (inactive). Further, the viability decrease in assay [4] was -0.8% (inactive). Moreover, the tube area decrease in [5] was 28.9% (inactive). Moreover, the GLP1 secretion stimulation in assay [6] was -6% (inactive). For the same compound, the inhibition of viability in assay [7] was -0.1% (inactive). The values for the viability decrease (inhibition) in assay [8] and in assay [9] were 10.9% (inactive) and 1.8% (inactive), respectively. Further, the inhibition in assay [10] is 2.15% (inactive). Moreover, the red/green cell ratio (normalised) in assay [11] was 0.95 (inactive). For the same compound, the results for the normalised cell number in [11] (setting [21]) and in assay [11] (setting [22]) were 0.91 and 0.86, respectively. The activity remaining in assay [12] is 107% (inactive). In addition, the fold change was 0.981 (inactive) in [13] (stronger effect = lower value) and 1.12 in assay [13] (setting [23]). Further, the cell count in assay [13] (setting [24]) was 6420; in [13] (setting [25]) it was 6540. Further, in [14], the remaining NAD was 10 nM (inactive). In addition, the luciferase signal in [15] is 100 AU (inactive). For the same compound, the z-score in assay [16] is -0.62 (inactive).

Consider `COc1ccccc1N1CCNCC1`, for which the nuclear beta-catenin stimulation in assay [2] (at 10 µM) was 0.2% (inactive); in [2] (stimulation, at 2 µM), -0.4%. Besides, the insulin secretion stimulation in assay [3] is -0.2% (inactive). In addition, the viability decrease in assay [4] is -7.7% (inactive). In assay [5], the tube area decrease is 7.7% (inactive). In addition, in assay [6], the GLP1 secretion stimulation is -2.3% (inactive). The inhibition of viability in assay [7] was -22.5% (inactive). Moreover, the viability decrease (inhibition) in assay [8] is 106% (active); in assay [9], -1.65% (inactive). In assay [10], the inhibition is -1.05% (inactive). Besides, the red/green cell ratio (normalised) in assay [11] is 0.87 (inactive). The normalised cell number is 1.09 in [11] (setting [21]) and 0.94 in assay [11] (setting [22]). In addition, in assay [12], the activity remaining is 95.5% (inactive). Moreover, the fold change is 0.98 (inactive) in assay [13] (stronger effect = lower value) and 1.58 in assay [13] (setting [23]). Besides, the cell count in [13] (setting [24]) was found to be 9780; in assay [13] (setting [25]), 9980. Further, in [16], the z-score is 1.06 (inactive).

`CCC1(CC)C(=O)C=CNC1=O`: in [17], the score is 0.96 and 1.19. For the same compound, in assay [18], the cytochrome c release ratio was 1.06 and 0.67. Moreover, the inhibition of aggregation in assay [19] is 63.5% and 88.5%. The parasite load remaining in [1] is 98.5% (inactive) and 80.5% (inactive). Also, the viability in [1] is 103% and 91.2%. Also, the nuclear beta-catenin stimulation in [2] (at 10 µM) was -0.7% (inactive); in assay [2] (stimulation, at 2 µM), -1.5%. Also, the insulin secretion stimulation in [3] was 0.8% (inactive). In [4], the viability decrease is -18% (inactive). The tube area decrease in assay [5] is -3.8% (inactive). In addition, the GLP1 secretion stimulation in [6] was -1.4% (inactive). In [7], the inhibition of viability is -8.6% (inactive). Also, the viability decrease (inhibition) in assay [8] is 4.3% (inactive); in assay [9] it was -15.1% (inactive). In assay [10], the inhibition was 8.27% (inactive). Also, in assay [11], the red/green cell ratio (normalised) is 0.86 (inactive). Further, the figures for the normalised cell number in assay [11] (setting [21]) and in assay [11] (setting [22]) were 1.13 and 0.97, respectively. In [12], the activity remaining is 115% (inactive). The fold change was 0.859 (inactive) in [13] (stronger effect = lower value) and 1.13 in assay [13] (setting [23]). The cell count in [13] (setting [24]) came to 8380; in assay [13] (setting [25]) it was 9750. Moreover, the z-score in assay [20] (setting [26]) is 0.0321 (inactive); in assay [20] (setting [27]), -1.05. Moreover, the remaining NAD in [14] is 10 nM (inactive). Further, the luciferase signal in assay [15] was 36 AU (inactive).

As for `CC(C)[N+](C)(CCC(C(N)=O)(c1ccccc1)c1ccccc1)C(C)C`, in assay [17], the score was 1.43. The cytochrome c release ratio in assay [18] was determined as 1.07. Further, the inhibition of aggregation in assay [19] worked out at 35.2%. Moreover, in [1], the parasite load remaining was 94.4% (inactive) and 83.4% (inactive) and 60% (inactive). Also, the viability in [1] was 100% and 76.1% and 93.6%. Further, the nuclear beta-catenin stimulation is 0.4% (inactive) in assay [2] (at 10 µM) and -0.3% in assay [2] (stimulation, at 2 µM). For the same compound, the insulin secretion stimulation in assay [3] was -0.4% (inactive). Besides, the viability decrease in assay [4] was -32.8% (inactive). Besides, the tube area decrease in [5] is -3.8% (inactive). In addition, the GLP1 secretion stimulation in assay [6] is -1.4% (inactive). Besides, the inhibition of viability in assay [7] is -3.83% (inactive). In addition, the viability decrease (inhibition) was 22% (inactive) in [8] and -1.8% (inactive) in assay [9]. The inhibition in assay [10] was -13.2% (inactive). Besides, the red/green cell ratio (normalised) in assay [11] was 0.98 (inactive). Also, the normalised cell number worked out at 1.19 in assay [11] (setting [21]) and 1.17 in assay [11] (setting [22]). The activity remaining in [12] is 119% (inactive). The fold change was 0.953 (inactive) and 0.875 (inactive) in [13] (stronger effect = lower value); 1.13 and 0.654 in assay [13] (setting [23]). Also, the cell count in assay [13] (setting [24]) was 8490 and 10700; in [13] (setting [25]) it was 8910 and 12200. Further, the figures for the z-score in assay [20] (setting [26]) and in assay [20] (setting [27]) were -0.488 (inactive) and -0.766, respectively. Further, the remaining NAD in [14] is 10 nM (inactive). Also, the luciferase signal in assay [15] is 76 AU (inactive).
